Measurements taken from PubChem BioAssay AID2716 (Broad Institute, 2010).
In all, about 320,000 compounds went through this assay and about 3,300 (1%) were called active. The list comes from a sample in which actives are over-represented; it also holds similar structures and randomly drawn compounds. Values without a mark were called inactive.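 How the source made its calls: active means every valid replicate shows activation above 250% relative to neutral control wells; inactive means the rest, any valid replicate at or below 250%.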

Experiment: restored growth of temperature-sensitive Mot1-301 yeast – S. cerevisiae, ATP luminescence, 38.5C, SUMOylation pathway inhibitor project, primary screen (AID 2716);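 further: OY570 slx delta 5 strain wells were the positive control but not used for scaling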
Details: S. cerevisiae Mot1-301 growth rescue, at 18.8 µM, hits give high values, percent above DMSO median, 100 means doubled
COc1cccc2cc(C(=O)NCc3ccc(C)cc3)c(=N)oc12 showed a growth rescue of -7.41%. Work on O=c1c2c(-c3ccccc3)ccnc2[nH]n1-c1ccccc1 yielded a growth rescue of -10.9%. COC(=O)CCCC1=CC2=CC(=O)C(C)(OC(=O)c3cccs3)C(=O)C2=CN1CC1CC1 (stereo not drawn) showed a growth rescue of 414%. COCC(=O)Nc1cc(C(=O)OC)cc(C(=O)OC)c1 showed a growth rescue of 10%. In the case of C=CCC(NCCCO)c1cccc(OC)c1OC (stereo not drawn), the growth rescue is reported as 1100% (active). CCCCNC(=O)CN1C(=O)NC(Cc2ccccc2)(Cc2ccccc2)C1=O gave a growth rescue of -4.3%. With COc1cc(OC)cc(C(=O)NCC(=O)OCC(=O)NC(C)CCc2ccccc2)c1 (stereo not drawn) the growth rescue was -11.2%. In the case of Cc1ccc(Cn2c(SCC(=O)N/N=C/c3ccccc3OCC(=O)O)nc3ccccc32)cc1, the growth rescue is reported as 29.2%. With COc1ccc(NS(=O)(=O)c2ccc(C(=O)Nc3c(C)n(C)n(-c4ccccc4)c3=O)cc2)cc1 the growth rescue was -8.97%. In the case of CC(C)Cc1nc(N2CCOCC2)c(C#N)c2c1CCC2, the growth rescue is reported as 469% (active). In the case of COc1ccc(Cl)cc1N(CC(=O)N1CCCCC1)S(C)(=O)=O, the growth rescue is reported as 316%. O=C(Nc1ccccc1)Nc1ccc(C(F)(F)F)cn1 gave a growth rescue of -19.3%. With COC(=O)C1C(=O)CC(C)(O)C(C(=O)OC)C1c1ccc2c(c1)OCO2 (stereo not drawn) the growth rescue was -11.2%. Work on CCn1c(SCC(=O)N/N=C/C=C/c2ccccc2[N+](=O)[O-])nnc1-c1ccccc1 yielded a growth rescue of -1.22%. With O=C(c1ccccc1)N1CCN(C(=O)c2cc3nc(-c4ccccc4)cc(C(F)(F)F)n3n2)CC1 the growth rescue was -13.8%. Molecule CC(Sc1ncnc2c1cnn2-c1ccccc1)C(=O)Nc1ccc(N2CCOCC2)cc1 (stereo not drawn) has a growth rescue of -16.6%. CC1CCN(C(=S)NC2CC3CCC2C3)CC1 (stereo not drawn) gave a growth rescue of 8.2%. CCOc1ccc(N(CC(=O)NCCOc2ccccc2OC)S(=O)(=O)c2ccccc2)cc1 showed a growth rescue of 0.484%. COc1ccc(OCC(=O)N2CCN(C(=O)COc3ccccc3)CC2)cc1 gave a growth rescue of -6.56%. O=C(CN1CCN(c2ccccn2)CC1)Nc1ccc(Br)cc1 showed a growth rescue of 5.41%. Work on O=C1CCC/C(=N\NC(=O)NC2CCCCC2)C1 yielded a growth rescue of -14.5%. Work on Cc1cccc(C(=O)Nc2ccccc2N2CCN(c3ccc(F)cc3)CC2)c1 yielded a growth rescue of 0.874%. In the case of Cc1c(Cl)cccc1NC(=O)CCC(=O)N/N=C/c1ccco1, the growth rescue is reported as 2.23%. With CC(C)NC(=O)Nc1cccc2c1O[C@@H](CN(C)S(=O)(=O)c1ccc(F)cc1)[C@@H](C)CN([C@H](C)CO)C2=O the growth rescue was -15.3%. Molecule COc1ccc(N2CCN(C(=O)COC(=O)c3cccc(S(=O)(=O)Nc4ccccc4OC)c3)CC2)cc1 has a growth rescue of -0.984%. In the case of CCNc1nc(N)nc(-c2cc(Cl)ccc2OC)n1, the growth rescue is reported as 263% (active). Work on CCC/C=C(\CCC)C(NC(=O)Cc1ccccc1)c1ccc(C(=O)OC)cc1 (stereo not drawn) yielded a growth rescue of -14.4%. In the case of O=C1CC(Sc2ncn[nH]2)C(=O)N1c1ccccc1 (stereo not drawn), the growth rescue is reported as -26.4%. Molecule CC(C)Cc1nc(Cl)c(C#N)c2c1CCC2 has a growth rescue of -9.85%. O=C(CNS(=O)(=O)c1ccc(Br)s1)NCc1ccc2c(c1)OCO2 gave a growth rescue of 17.3%. For Cc1cc(C)cc(NC(=O)C2CCCN(S(=O)(=O)c3ccc4[nH]c(=O)ccc4c3)C2)c1 (stereo not drawn), the growth rescue was 2800% (active). With COc1ccc(N(CC(=O)Nc2cc(OC)ccc2OC)S(=O)(=O)c2c(C)noc2C)cc1 the growth rescue was 0.112%. CCn1c(SCC(=O)Nc2ccc(S(=O)(=O)Nc3onc(C)c3C)cc2)nnc1-c1ccccc1 showed a growth rescue of 8.66%. In the case of COc1ccc(N2CC(C(=O)NCCS(=O)(=O)N3CCN(c4ccccc4)CC3)CC2=O)cc1 (stereo not drawn), the growth rescue is reported as 3.93%. For O=C1CCC(=O)N1CCOP1(=O)COc2ccccc2OC1, the growth rescue was 402% (active). CCc1ccc(C(=O)COC(=O)c2ccco2)cc1 showed a growth rescue of 2.04%. For O=C(CCc1ccccc1)NNC(=O)c1ccc(Br)cc1, the growth rescue was 631% (active). With COc1ccc(C2CC(=O)Nc3sc(=N)c4c(N)c(C#N)c(N)nc4c32)cc1OC (stereo not drawn) the growth rescue was -31.5%. With Cc1nc2ccc(NC(=O)c3cccc(S(=O)(=O)N4CCOCC4)c3)cc2s1 the growth rescue was -14.6%. In the case of Cc1ccc(-n2c(SCC(=O)Nc3ccc4c(c3)OCO4)nnc2-c2ccoc2C)cc1, the growth rescue is reported as -1.21%. In the case of Cc1ccc(NC(=O)COC(=O)CN2CCCCCC2=O)c(C)c1, the growth rescue is reported as 2.83%. With N#CC1=C(N)Oc2n[nH]c(CSc3ccccc3)c2C12C(=O)Nc1ccccc12 (stereo not drawn) the growth rescue was 564% (active). In the case of COc1ccc([N+](=O)[O-])cc1N(CC(=O)Nc1ccccc1C(=O)N1CCOCC1)S(C)(=O)=O, the growth rescue is reported as -10.4%. For COc1cccc(-c2nn(-c3ccccc3)cc2/C=C(\C#N)C(=O)NCCCn2ccnc2)c1, the growth rescue was -1.32%. For Nc1nonc1-n1nnc(C(=O)N/N=C/c2cc(Br)ccc2O)c1CSC1=NCCS1, the growth rescue was -10.1%. With COC(=O)c1scc(C)c1NC(=O)CSc1ccc(Cl)cc1 the growth rescue was -2.32%. For CCCCCCC(=O)N(O)C1CC(=O)N(c2ccccc2)C1=O (stereo not drawn), the growth rescue was 321% (active). With CC1=CC(=O)C=CC1(C)C(Cl)(Cl)Cl (stereo not drawn) the growth rescue was 385% (active). In the case of CN1C(=O)CC(c2ccccc2)C1=O (stereo not drawn), the growth rescue is reported as 8.06%. In the case of O=C1C2N=NN(CC(=O)N3N=C(c4cccc5ccccc45)CC3c3ccccc3)C2C(=O)N1c1ccccc1 (stereo not drawn), the growth rescue is reported as -6.23%. N#CC1=C(N)Oc2[nH]c(=S)[nH]c(=O)c2C12C(=O)Nc1ccccc12 (stereo not drawn) gave a growth rescue of -12%. With CCOc1cc(/C=N/O)cc(Br)c1OC the growth rescue was 341% (active). With Nc1nc(SCc2cccc(Br)c2)n[nH]1 the growth rescue was 332% (active). For CCNc1nc(N)nc(Oc2ccc(OCC)nn2)n1, the growth rescue was 5.12%. Molecule COc1c(C)cc(C(=O)C2CCCN(S(=O)(=O)c3c(C)noc3C)C2)cc1C (stereo not drawn) has a growth rescue of -5.92%. With Cc1cc(Br)ccc1NC(=O)c1cnc(N2CCN(c3ccccn3)CC2)c2ccccc12 the growth rescue was 1030% (active). CCN(C(=O)CSc1nc(N)cc(=O)[nH]1)C1CCS(=O)(=O)C1 (stereo not drawn) showed a growth rescue of 5.44%. Work on O=C(/C=C/c1cnc2ccccc2n1)NC1CCCCCC1 yielded a growth rescue of 26.5%.
